Laboratory results from the supplement of paper PMC11732987, “Enantioselective OTUD7B fragment discovery through chemoproteomics screening and high-throughput optimisation” (Communications Chemistry, 2025).
A number with no mark means an inactive call.

Experiments:
Assay in all cases: log2 ratio of Biotin-Ahx-Ub-VS probe labelling (fragment/DMSO); higher = less target engagement (more negative = stronger competition), active = hit call of the paper (q ≤ 0.05, log2 ratio ≤ -1)
Details in all cases: compound concentration: 200 uM; treatment time: 3 h
[1] = target: T1, OTUD6B (UniProt Q8N6M0)
T1 sequence (whole entry): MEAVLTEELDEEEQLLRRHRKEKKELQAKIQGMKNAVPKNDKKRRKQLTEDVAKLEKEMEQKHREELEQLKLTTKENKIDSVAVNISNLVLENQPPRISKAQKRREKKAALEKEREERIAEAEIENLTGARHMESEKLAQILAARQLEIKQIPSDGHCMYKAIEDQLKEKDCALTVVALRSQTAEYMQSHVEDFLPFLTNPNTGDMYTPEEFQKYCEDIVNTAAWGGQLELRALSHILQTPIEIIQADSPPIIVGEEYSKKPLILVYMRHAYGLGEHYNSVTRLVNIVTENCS
How it was run: (§1)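 Global-median-normalised Spectronaut label-free quantities were compared by unpaired t-test, and values are average log2 ratios of fragment over vehicle. Only proteins with ≥2 unique peptides were used. HEK293T lysate (495 µg per sample) was treated in triplicate with fragment at 200 µM or vehicle for 3 h and then with Biotin-Ahx-Ub-VS at 0.5 µM final for 1 h. Labelled DUBs were then NeutrAvidin-enriched, digested with LysC and trypsin, and run by diaPASEF LC-MS/MS.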

[2] = target: T2, OTUD7B (UniProt Q6GQQ9)
T2 sequence (whole entry): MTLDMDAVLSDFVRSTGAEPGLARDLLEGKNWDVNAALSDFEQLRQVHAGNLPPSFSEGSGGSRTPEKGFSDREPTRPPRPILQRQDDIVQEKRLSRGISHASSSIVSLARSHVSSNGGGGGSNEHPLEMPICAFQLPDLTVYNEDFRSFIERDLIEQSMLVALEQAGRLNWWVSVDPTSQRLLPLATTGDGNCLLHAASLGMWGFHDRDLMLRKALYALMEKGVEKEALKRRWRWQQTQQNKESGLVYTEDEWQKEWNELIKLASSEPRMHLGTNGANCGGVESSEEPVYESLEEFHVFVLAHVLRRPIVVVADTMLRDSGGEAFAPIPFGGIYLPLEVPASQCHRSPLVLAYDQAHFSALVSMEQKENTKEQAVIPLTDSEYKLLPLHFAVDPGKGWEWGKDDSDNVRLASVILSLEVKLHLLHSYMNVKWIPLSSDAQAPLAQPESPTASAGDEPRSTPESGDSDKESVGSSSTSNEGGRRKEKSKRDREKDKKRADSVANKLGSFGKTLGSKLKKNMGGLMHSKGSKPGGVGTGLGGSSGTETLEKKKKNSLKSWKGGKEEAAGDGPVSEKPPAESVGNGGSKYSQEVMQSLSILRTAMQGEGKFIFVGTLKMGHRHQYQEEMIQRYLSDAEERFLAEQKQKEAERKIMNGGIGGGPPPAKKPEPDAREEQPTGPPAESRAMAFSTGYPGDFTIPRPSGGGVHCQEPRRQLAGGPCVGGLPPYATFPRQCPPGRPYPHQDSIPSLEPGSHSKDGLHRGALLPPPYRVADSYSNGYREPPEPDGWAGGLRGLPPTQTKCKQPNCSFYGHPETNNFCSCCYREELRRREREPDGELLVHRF
How it was run: as §1

[3] = target: PRPF8 (UniProt Q6P2Q9)
How it was run: as §1

[4] = target: T3, PSMD7 (UniProt P51665)
T3 sequence (whole entry): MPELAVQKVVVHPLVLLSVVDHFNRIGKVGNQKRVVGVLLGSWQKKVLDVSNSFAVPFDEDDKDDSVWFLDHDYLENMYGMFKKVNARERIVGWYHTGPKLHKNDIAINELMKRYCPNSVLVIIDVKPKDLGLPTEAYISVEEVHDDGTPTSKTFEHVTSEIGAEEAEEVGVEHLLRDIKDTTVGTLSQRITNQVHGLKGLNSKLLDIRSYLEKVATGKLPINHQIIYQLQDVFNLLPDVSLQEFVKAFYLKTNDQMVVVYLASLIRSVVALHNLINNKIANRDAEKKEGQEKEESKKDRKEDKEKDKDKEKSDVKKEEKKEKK
How it was run: as §1

[5] = target: UCHL1 (UniProt P09936)
How it was run: as §1

[6] = target: T4, UCHL3 (UniProt P15374)
T4 sequence (whole entry): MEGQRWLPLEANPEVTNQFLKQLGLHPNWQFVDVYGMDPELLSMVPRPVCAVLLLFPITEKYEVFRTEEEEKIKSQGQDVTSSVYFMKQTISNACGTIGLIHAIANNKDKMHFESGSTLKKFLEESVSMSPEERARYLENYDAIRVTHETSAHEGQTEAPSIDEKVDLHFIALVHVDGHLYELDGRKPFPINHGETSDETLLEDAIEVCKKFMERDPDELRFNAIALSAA
How it was run: as §1

[7] = target: T5, UCHL5 (UniProt Q9Y5K5)
T5 sequence (whole entry): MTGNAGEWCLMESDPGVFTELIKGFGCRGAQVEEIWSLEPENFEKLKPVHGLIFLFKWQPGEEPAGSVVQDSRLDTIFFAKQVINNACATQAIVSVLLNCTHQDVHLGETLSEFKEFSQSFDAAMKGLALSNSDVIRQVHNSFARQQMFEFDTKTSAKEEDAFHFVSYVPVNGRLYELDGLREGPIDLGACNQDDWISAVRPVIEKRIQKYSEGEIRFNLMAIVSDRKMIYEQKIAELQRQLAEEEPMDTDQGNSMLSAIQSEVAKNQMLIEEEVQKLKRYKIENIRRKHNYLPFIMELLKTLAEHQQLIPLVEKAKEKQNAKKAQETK
How it was run: as §1

[8] = target: USP10 (UniProt Q14694)
How it was run: as §1

[9] = target: T6, USP15 (UniProt Q9Y4E8)
T6 sequence (whole entry): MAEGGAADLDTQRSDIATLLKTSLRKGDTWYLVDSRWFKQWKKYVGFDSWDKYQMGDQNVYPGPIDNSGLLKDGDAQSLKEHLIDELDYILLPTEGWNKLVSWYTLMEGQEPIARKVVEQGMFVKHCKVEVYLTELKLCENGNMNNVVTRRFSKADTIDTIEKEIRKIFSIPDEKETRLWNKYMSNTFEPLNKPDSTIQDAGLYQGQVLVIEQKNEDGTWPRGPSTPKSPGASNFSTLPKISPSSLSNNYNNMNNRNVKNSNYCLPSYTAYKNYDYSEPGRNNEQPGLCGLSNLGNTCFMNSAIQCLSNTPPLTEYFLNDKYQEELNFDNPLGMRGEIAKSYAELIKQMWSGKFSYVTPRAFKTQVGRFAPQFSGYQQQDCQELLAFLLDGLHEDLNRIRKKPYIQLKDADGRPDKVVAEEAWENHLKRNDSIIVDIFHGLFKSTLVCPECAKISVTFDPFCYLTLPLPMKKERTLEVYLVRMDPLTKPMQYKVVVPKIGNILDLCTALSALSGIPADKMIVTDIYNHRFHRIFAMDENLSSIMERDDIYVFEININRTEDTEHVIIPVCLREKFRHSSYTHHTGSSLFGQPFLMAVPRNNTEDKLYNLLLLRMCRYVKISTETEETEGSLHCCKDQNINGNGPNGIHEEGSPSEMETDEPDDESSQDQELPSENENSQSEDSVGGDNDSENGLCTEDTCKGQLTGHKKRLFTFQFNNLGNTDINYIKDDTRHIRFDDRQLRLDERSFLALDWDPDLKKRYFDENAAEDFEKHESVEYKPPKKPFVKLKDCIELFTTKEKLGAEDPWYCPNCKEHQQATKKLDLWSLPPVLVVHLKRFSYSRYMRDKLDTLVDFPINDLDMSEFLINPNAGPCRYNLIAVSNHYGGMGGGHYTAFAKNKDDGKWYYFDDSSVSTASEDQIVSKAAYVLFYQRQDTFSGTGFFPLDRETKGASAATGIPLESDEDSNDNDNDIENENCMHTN
How it was run: as §1

UCHL1, sequence (P09936 whole entry, looked up): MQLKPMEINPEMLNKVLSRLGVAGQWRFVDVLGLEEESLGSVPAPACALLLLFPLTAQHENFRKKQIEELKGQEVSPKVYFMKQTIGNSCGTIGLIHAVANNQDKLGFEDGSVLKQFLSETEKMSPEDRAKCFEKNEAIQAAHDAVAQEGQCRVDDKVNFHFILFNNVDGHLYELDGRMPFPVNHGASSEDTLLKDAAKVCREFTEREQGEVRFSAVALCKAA
USP10, sequence (Q14694 whole entry): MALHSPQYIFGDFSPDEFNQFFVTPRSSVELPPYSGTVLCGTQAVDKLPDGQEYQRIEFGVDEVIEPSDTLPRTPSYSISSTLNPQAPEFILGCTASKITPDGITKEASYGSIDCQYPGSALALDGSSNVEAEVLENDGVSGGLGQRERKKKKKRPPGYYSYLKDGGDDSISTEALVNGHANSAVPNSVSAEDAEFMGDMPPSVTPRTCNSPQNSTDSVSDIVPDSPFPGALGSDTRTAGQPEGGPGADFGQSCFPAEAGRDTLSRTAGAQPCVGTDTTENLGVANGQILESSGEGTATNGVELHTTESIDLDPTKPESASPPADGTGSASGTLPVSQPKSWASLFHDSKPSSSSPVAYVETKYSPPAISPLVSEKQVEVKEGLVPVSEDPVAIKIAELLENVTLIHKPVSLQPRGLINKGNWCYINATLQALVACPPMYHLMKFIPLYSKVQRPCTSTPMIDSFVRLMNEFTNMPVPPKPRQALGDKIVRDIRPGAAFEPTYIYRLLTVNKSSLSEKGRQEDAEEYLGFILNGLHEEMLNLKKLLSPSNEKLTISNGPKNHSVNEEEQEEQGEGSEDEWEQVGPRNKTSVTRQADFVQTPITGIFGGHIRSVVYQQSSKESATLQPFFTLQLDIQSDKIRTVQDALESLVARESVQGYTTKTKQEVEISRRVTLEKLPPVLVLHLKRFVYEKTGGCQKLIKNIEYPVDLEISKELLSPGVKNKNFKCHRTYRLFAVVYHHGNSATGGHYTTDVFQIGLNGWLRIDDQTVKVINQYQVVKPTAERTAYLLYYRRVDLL

CNC(=O)Cn1cc(NC(=O)CCl)cn1
log2 ratio of Biotin-Ahx-Ub-VS probe labelling [1]: -0.476 | log2 ratio of Biotin-Ahx-Ub-VS probe labelling [2]: -0.454 | log2 ratio of Biotin-Ahx-Ub-VS probe labelling [3]: 1e-05 | log2 ratio of Biotin-Ahx-Ub-VS probe labelling [4]: -0.0882 | log2 ratio of Biotin-Ahx-Ub-VS probe labelling [5]: -1.59 (active) | log2 ratio of Biotin-Ahx-Ub-VS probe labelling [6]: 0.189 | log2 ratio of Biotin-Ahx-Ub-VS probe labelling [7]: -0.399 | log2 ratio of Biotin-Ahx-Ub-VS probe labelling [8]: -0.209 | log2 ratio of Biotin-Ahx-Ub-VS probe labelling [9]: -0.375
